Records with an inconclusive call do not appear. Entries that show only a call come without a potency. The source holds several records for some structures; these can differ, active in one and inactive in another. Calls of active or inactive are those of the source. The call rests on the fitted dose curve; in most records, active means well fitted inhibition curve with a large enough effect in the repeat runs; inconclusive means weak or mixed curves, or effect the other way; inactive means no such curve, though single readings can be large or run the other way.
Target: Nuclear receptor subfamily 1 group I member 3 (Homo sapiens) (UniProt Q14994)
Sequence (Q14994 whole entry, looked up): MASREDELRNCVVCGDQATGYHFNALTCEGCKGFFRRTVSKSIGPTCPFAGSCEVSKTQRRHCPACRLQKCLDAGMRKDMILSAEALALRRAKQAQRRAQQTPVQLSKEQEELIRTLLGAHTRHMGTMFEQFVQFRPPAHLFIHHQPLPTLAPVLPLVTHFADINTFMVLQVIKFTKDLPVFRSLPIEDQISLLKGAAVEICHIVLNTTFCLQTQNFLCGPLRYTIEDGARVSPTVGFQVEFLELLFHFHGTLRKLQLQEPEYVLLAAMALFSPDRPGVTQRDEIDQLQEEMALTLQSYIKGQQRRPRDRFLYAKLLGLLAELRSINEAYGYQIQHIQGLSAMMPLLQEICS
Assay: qHTS assay to identify small molecule antagonists of the constitutive androstane receptor (CAR) signaling pathway (AID 1224838);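 further: HepG2 cells stably expressing hCAR with CYP2B6 luciferase reporter stimulated by CITCO; nearly all actives have a fitted effect of over 40% in size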
Conditions: HepG2-CYP2B6-hCAR luciferase, CITCO-stimulated, 24 h; series mostly up to 92.4 µM
From the text: U.S. Tox21 Program National Center for Advancing Translational Sciences [NCATS] NIH Chemical Genomics Center [NCGC] U.S. Environmental Protection Agency [EPA] National Institutes of Environmental Health Sciences [NIEHS] National Toxicology Program [NTP] U.S. Food and Drug Administration [FDA] Tox21 Assay Overview: The constitutive androstane receptor (CAR) is a nuclear receptor which regulates multiple drug metabolizing enzymes (DMEs) and transporters. Activating CAR will generally increase the transcription and subsequent translation of CYP2B6 and CYP3A4. These two DMEs represent about 50% of the drug metabolizing potential in the body. When CAR is deactivated, the metabolizing potential in the body will decrease, subsequently increasing the toxicity in the body or lowering the therapeutic potential of a pro-drug. Recently, there have also been studies performed indicating CARs role in energy metabolism and cancer therapy. Therefore, inhibiting CARs activity could have a potential effect on diabetes and cancer. Identifying environmental toxins and compounds which modulate CAR, through the use of the Tox21 10K compound collection, will be an important step in determining the toxicity and potential therapeutic effects these factors will have on the human body.
Tox21 Assay Protocol Summary: A double-stable (hCAR and CYP2B6-2.2kb) transfected cell line, derived from human hepatoma (HepG2) cells, was utilized for the duration of the quantitative high-throughput screens. The HepG2-CYP2B6-hCAR cells suspended in DMEM culture medium supplemented with 10% FBS, 5 ug/mL blasticidin, 0.5 mg/mL geneticin, 100 U/mL penicillin and 100 ug/mL streptomycin were dispensed at 2500 cells/4 uL/well in 1536-well white solid bottom plates using a Multidrop Combi. After the assay plates were incubated at 37 C/5% CO2 for 4 hrs, 23 nL of compounds at 15 concentrations (from 5-48 columns) or positive control (from 1 to 4 columns) were transferred to the assay plates using a Pintool station. One uL of CITCO, was added using a Flying Reagent Dispenser to generate a final concentration of 50 nM CITCO inside each well. After a 24 hr incubation period at 37 C/5% CO2, four uL of ONE-Glo reagent was added into the assay plates using a Flying Reagent Dispenser. After a 30 min incubation period at room temperature, the luminescence intensity in the assay plates was measured using a ViewLux plate reader.
Potency means the concentration at half of the fitted maximal effect.

Structure (SMILES)	Potency
CCCCCCCCOC(=O)c1ccccc1C(=O)OCCCCCCCC	inactive
Cc1ccccc1[N+](=O)[O-]	inactive
CCC(C)(c1ccc(O)cc1)c1ccc(O)cc1	inactive
Cc1ccc(N)c(N)c1	inactive
CCCCCc1cc(O)cc(O)c1	inactive
C1=Cc2cccc3cccc1c23	inactive
C=CC(=O)OCCO	inactive
CCOCN(C(=O)CCl)c1c(C)cccc1CC	inactive
Nc1c(Cl)cc([N+](=O)[O-])cc1Cl	inactive
CCC(CC)Nc1c([N+](=O)[O-])cc(C)c(C)c1[N+](=O)[O-]	inactive
CN(C)C(=O)Nc1ccc(Cl)cc1	inactive
c1nc[nH]n1	inactive
CCOc1cc(Oc2ccc(C(F)(F)F)cc2Cl)ccc1[N+](=O)[O-]	inactive
CC(C)(OOC(C)(C)c1ccccc1)c1ccccc1	inactive
CC(C)=CC1C(C(=O)OCc2coc(Cc3ccccc3)c2)C1(C)C (stereo not given)	inactive
COC(=O)c1sccc1S(=O)(=O)NC(=O)Nc1nc(C)nc(OC)n1	inactive
COP(=S)(OC)Oc1cc(Cl)c(Cl)cc1Cl	inactive
CC(C)(C)c1ccccc1O	inactive
CC(C)Oc1cc(-n2nc(C(C)(C)C)oc2=O)c(Cl)cc1Cl	inactive
COP(=O)(OC)OC	30.9 µM (active) and inactive

Structure (SMILES)	Potency
O=P(Oc1ccccc1)(Oc1ccccc1)Oc1ccccc1	inactive
C#CCOS(=O)OC1CCCCC1Oc1ccc(C(C)(C)C)cc1 (stereo not given)	inactive
Nc1ccc(Cl)c(Cl)c1	inactive
O=S(=O)(Oc1ccc(Cl)cc1)c1ccc(Cl)cc1	inactive
CC1(C)C(C=C(Cl)Cl)C1C(=O)OC(C#N)c1cccc(Oc2ccccc2)c1 (stereo not given)	inactive
O=[N+]([O-])c1c(Cl)c(Cl)c(Cl)c(Cl)c1Cl	inactive
O=[N+]([O-])c1ccc(O)c([N+](=O)[O-])c1	inactive
Cc1ccc2c(c1N)C(=O)c1ccccc1C2=O	inactive
O=C(NC(=O)c1c(F)cccc1F)Nc1ccc(Cl)cc1	inactive
O=P(O)(O)CCCl	inactive
c1ccc(P(c2ccccc2)c2ccccc2)cc1	inactive
CCCCCCCCC(=O)NCc1ccc(O)c(OC)c1	inactive
C[C@]12CCC(=O)C(O)=C1CC[C@@H]1[C@@H]2CC[C@]2(C)C(=O)CC[C@@H]12	inactive
CCCCC(CC)COC(=O)c1ccc(C(=O)OCC(CC)CCCC)c(C(=O)OCC(CC)CCCC)c1 (stereo not given)	inactive
C=CCc1ccc(OC)cc1	inactive
CCC(C)c1cc([N+](=O)[O-])cc([N+](=O)[O-])c1O (stereo not given)	inactive
CC(O)CCO (stereo not given)	inactive
Cc1cccc(N)c1N	inactive
O=[N+]([O-])c1cccc2ccccc12	inactive
CCCCN(CC)c1c([N+](=O)[O-])cc(C(F)(F)F)cc1[N+](=O)[O-]	inactive
